High-throughput results (PubChem BioAssay)
Hits are enriched below; roughly 7.5% of the tested compounds scored in any of these assays.
Luc counter – Kinase-Glo luciferase inhibition (counter-screen); Q27757; Kinase-Glo luciferase, ATP luminescence, 8 min; Potency, µM (highest dose often 38.3 µM), actives largely listed as inhibitors; 200,000 compounds, 0.28% hits; AID 1379; further: nearly all actives have a fitted effect of over 60% in size
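Kinase-Glo luciferase light output from ATP and luciferin was measured with 10 uM ATP, within the enzyme's linear range. Buffer: 50 mM imidazole pH 7.2, 50 mM KCl, 7 mM MgCl2, 0.01% Tween 20, 0.05% BSA; luminescence read after 8 min at ambient temperature.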
Rab9 prom act – activates the Rab9 promoter | AID 485297 | Huh7 Rab9 promoter-luciferase reporter, luminescence, 24 h | Potency, µM (series often up to 9.22 µM), hits mostly activators | 320,000 compounds, 2.8% hits; further: nearly all actives have a fitted effect of over 60% in size
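Huh7 reporter line, Rab9 promoter upstream of luciferase. Compound exposure 24 h at 37 °C in reduced-serum medium with 10% FBS. Read-out: luminescence.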
SMN2 splice enh – increases expression of the SMN2 splice variant; HEK293 SMN2-luciferase splicing reporter, luminescence, 30-36 h; Potency, µM (doses to about 46.1 µM), hits mostly activators; 210,000 compounds, 2.8% hits; further: nearly all actives have a fitted effect of over 55% in size
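qHTS luciferase splicing reporter: luminescence rises when SMN2 exon 7 is included in transfected HEK293 cells. Compound exposure lasted 30-36 h at 37C, with 4.5 mM final sodium butyrate as control, followed by a ONE-Glo read.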
ELG1 genotoxic – induces genotoxicity in HEK293T cells with luciferase-tagged ELG1; Potency, µM (doses to about 46 µM), most hits filed as activators; HEK293T ELG1-luciferase reporter, luminescence, 16 h; 330,000 compounds, 1.3% hits; AID 504466; further: nearly all actives have a fitted effect of over 60% in size
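HEK293T cells expressing luciferase-tagged ELG1 were treated with compound or DMSO for 16 hr at 37°C. Luciferase activity was then read after 30 min with ONE-Glo at room temperature; rising signal flags genetic stress.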
FLuc counter – counter-screen for miR-21 project: firefly luciferase inhibitors or activators; P08659; purified FLuc, Km substrates, luminescence inhibition; Potency, µM (top dose mostly 57.5 µM), most hits filed as inhibitors; 360,000 compounds, 6.9% hits; AID 588342; further: nearly all actives have a fitted effect of over 55% in size
Target sequence (P08659 whole entry, looked up): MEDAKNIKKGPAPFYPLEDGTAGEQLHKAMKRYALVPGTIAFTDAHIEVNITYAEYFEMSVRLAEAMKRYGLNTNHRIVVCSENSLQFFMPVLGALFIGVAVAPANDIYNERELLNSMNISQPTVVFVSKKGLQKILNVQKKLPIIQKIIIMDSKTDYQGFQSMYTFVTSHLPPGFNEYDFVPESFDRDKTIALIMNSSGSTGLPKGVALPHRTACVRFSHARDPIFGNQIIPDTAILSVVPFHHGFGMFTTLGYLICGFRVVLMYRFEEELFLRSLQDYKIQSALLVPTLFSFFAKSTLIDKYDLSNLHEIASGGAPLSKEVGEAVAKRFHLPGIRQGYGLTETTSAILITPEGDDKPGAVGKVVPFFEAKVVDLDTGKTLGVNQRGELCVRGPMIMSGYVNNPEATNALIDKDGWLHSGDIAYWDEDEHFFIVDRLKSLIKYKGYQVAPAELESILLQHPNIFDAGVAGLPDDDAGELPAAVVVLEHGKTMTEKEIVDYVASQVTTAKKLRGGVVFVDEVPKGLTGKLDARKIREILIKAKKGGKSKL
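Biochemical qHTS of compounds, final roughly 60 µM downward over six points, against 10 nM purified firefly luciferase using Km concentrations of substrates (10 uM D-luciferin, 10 uM ATP) in Tris acetate pH 7.5 buffer; luminescence output.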
NPC1 prom act – NPC1 promoter activation | Huh7 NPC1 promoter luciferase reporter, 24 h | Potency, µM (top dose mostly 9.22 µM), usual class: activators | 320,000 compounds, 2.4% hits; further: nearly all actives have a fitted effect of over 60% in size
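Readout is luciferase luminescence, reflecting NPC1 promoter activation in stably transfected Huh7 cells after 24 h compound exposure at 37 °C in reduced-serum medium with 10% FBS.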
A number is an active result; i = inactive; ? = inconclusive; nt = not tested or not shown; ! = not active in a repeat; [ ] = another dose, or the depositor's remark. The call rests on the fitted dose curve; in most records, active means well fitted curve in the direction sought with a large enough effect; inconclusive means small, poorly fitted or top-dose-only effect, or another doubt; inactive means no such curve, though single readings can be large; an effect the other way counts as inactive or inconclusive.

SMILES	Luc counter	Rab9 prom act	SMN2 splice enh	ELG1 genotoxic	FLuc counter	NPC1 prom act
O=C(COC(=O)/C=C/c1ccccc1)Nc1ccc(Cl)cn1	nt	i	nt	i	i	i
Cc1nc(NC(C)C)c2cnn(CCc3ccccc3)c2n1	i	?	i	14.6µM	?	i
O=C(Nc1cccc(NC(=O)c2cccc([N+](=O)[O-])c2)n1)c1cccc([N+](=O)[O-])c1	nt	i	nt	?	i	i
CCn1ccc(C(=O)Nc2ccccc2SC)n1	i	4.5µM	14µM	?	?	?
COc1ccc(-c2cc(C(=O)Oc3ccc(C)cc3)c3ccccc3n2)cc1	nt	nt	i	nt	?	nt
COc1cc(/C=N/NC(=O)Cn2nnc3ccccc32)ccc1O	i	i	i	i	i	i
COc1ccc(CCNC(=O)c2nc(-c3ccc(Cl)cc3)n3c2CCCCC3)c(OC)c1	nt	nt	nt	nt	i	nt
N#Cc1cccc(-c2nnc(SCc3ccccc3C#N)o2)c1	i	?	?	?	?	?
CC(C)(C)c1ccc(C(=O)Nc2nnc3n2CCS3)cc1	nt	nt	nt	nt	6µM	nt
O=C(N/N=C/c1ccc2c(c1)OCO2)c1ccc(NS(=O)(=O)c2cccs2)cc1	i	i	i	i	9.5µM	i
CC(NC(=O)CCCn1c(=O)c2cccn2c2cccnc21)c1ccccc1 (stereo not drawn)	nt	nt	nt	nt	i	nt
CCCOC(=O)c1c(-c2ccccc2)c(-c2ccccc2)nn(C)c1=O	nt	nt	i	nt	i	nt
Fc1ccc2nc(Nc3nc4c(F)cccc4s3)sc2c1	i	?	?	i	9.53µM	?
CC(=O)Nc1ccc(NC(=O)c2cccc(-c3cc4ccccc4oc3=O)c2)cc1	i	3.2µM	10µM	i	?	?
Cc1ncoc1C(=O)Nc1ccccc1-c1ccccc1	i	i	i	i	i	i
COc1ccc(/C=N/NC(=O)c2cnccn2)cc1O	i	i	i	?	12µM	i
Oc1ccccc1CNc1cccc2cccnc12	i	i	nt	?	17µM	i
COc1ccc(CN2C(=O)C(NC(=O)c3ccccc3OC)(C(F)(F)F)N=C2c2ccccc2)cc1 (stereo not drawn)	nt	nt	i	nt	i	nt
COC(=O)c1ccc(NC(=O)CSc2nccn2Cc2ccc(Cl)cc2)cc1	nt	nt	nt	nt	i	nt
CC(C)(C)Cc1nc(-c2ccc(Cl)cc2)no1	i	i	i	i	15.1µM	i
CC(C)C(=O)Nc1ccc(NC(=O)c2cc3ccccc3o2)cc1	i	i[1.84 µM]	?	?	?	i
CC(=O)NCCc1nc2cc(NC(=O)c3cccs3)ccc2n1C	i	4.5µM	nt	i	?	?
COCCNC(=O)c1ccc2c(Cl)c3c(nc2c1)CCC3	nt	3.55µM	nt	?	8.49µM	?
Cc1ccc2nc(-c3ccccc3)cc(C(=O)NCC3CCCO3)c2c1 (stereo not drawn)	nt	i	nt	i	5.4µM	i
Cc1ccc2[nH]c3c(N4CCN(Cc5ccccc5)CC4)ncnc3c2c1	i	i	i	i	i	i
SMILES	Luc counter	Rab9 prom act	SMN2 splice enh	ELG1 genotoxic	FLuc counter	NPC1 prom act
O=C(NC1CCCCCCC1)c1ccc(F)cc1	nt	1.4µM	nt	10µM	12µM	1.4µM
CC(/C=C/c1ccc2c(c1)OCO2)=N/NC(=O)C1COc2ccccc2O1 (stereo not drawn)	i	i	i	i	i	i
CCOC(=O)C1=CC2(CC)CCCN3CCc4c(n1c1ccccc41)C32 (stereo not drawn)	nt	nt	i	nt	nt	nt
Cc1ccc(C(=O)Nc2nnc(S(=O)(=O)N3CCCCCC3)s2)cc1	nt	i	nt	i	9.5µM!	i
O=C(O)c1cc(N/N=C/c2c[nH]c3ccccc23)ccc1Cl	nt	1.58µM	nt	?	6.75µM	2µM
CCCC(=O)Nc1ccc2c(c1)nc(CCNC(=O)c1ccccc1)n2C	i	i	i	i	i	i
Cc1ccc2c(=O)c(C(=O)c3ccc(F)cc3)cn(CC(=O)NCc3ccccc3Cl)c2n1	nt	nt	nt	nt	i	nt
CC(=O)c1ccc(NC(=O)CSc2ccc(-c3sc(C)nc3C)nn2)cc1	nt	i	nt	i	13.5µM	i
O=C(NNc1cc(Br)c(O)c(Br)c1)c1ccccc1	i	i	i	i	21µM	i
CCSc1nsc(NC(=O)Nc2cccc(F)c2)n1	nt	i	nt	i	19µM	i
NC(=O)c1ccsc1NC(=O)c1ccc2c(c1)CCCC2	?	?	1.58µM	2.59µM	0.601µM	?
O=C(O)CCc1ccc(S(=O)(=O)Nc2ccccc2C(=O)NCCc2ccccc2)cc1	nt	3.2µM	nt	?	19µM	2.2µM
CCOc1ccc(C(=O)NC(=S)Nc2ccccn2)cc1[N+](=O)[O-]	i	?	i	i	i	i
Cc1ccc(CSc2ncnc3c2cnn3-c2ccccc2)cc1	i	i	i	i	i	i
O=C(N/N=C/c1cc2c(cc1[N+](=O)[O-])OCO2)c1ccc2c(c1)OCO2	nt	i	nt	i	?	i
CCOc1ccc(OCc2ccc(C(=O)N/N=C(\C)c3ccccn3)cc2)cc1	i	i	i	?	12µM	i
O=C(O)c1cc(Cl)c(Cl)cc1C(=O)Nc1cccc2cccnc12	i	i	i	i	i	i
CCc1nc(-c2cc3ccc(C)cc3[nH]c2=O)no1	i	?	?	?	15.1µM	i
CC(=O)c1ccc(-c2ccc(C(=O)Nc3nc(C)c(C(C)=O)s3)o2)cc1	nt	i	nt	i	i	i
COc1ccc(NCc2nc3ccccc3n2CCOc2ccccc2)cc1	i	?	?	21µM	13µM	?
COc1ccc(CNC(=O)CCc2nnc3n(CC(C)C)c(=O)c4ccccc4n23)cc1	nt	nt	i	nt	i	nt
Cc1ccc(Cn2ccc(NC(=O)c3noc4c3CCCCC4)n2)cc1	i	i	i	i	?	i
C/C(=N\NC(=O)OC(C)(C)C)c1ccc(-n2ccnc2)cc1	i	i	i	i	i	i
O=C(Nc1ccc2c(c1)OCO2)c1ccc(COc2ccc3c(c2)CCC3)o1	i	4µM	11µM	?	19µM	?
Cc1cccc(OCC(=O)Nc2ccc(-c3nc4cc(C)ccc4o3)c(O)c2)c1	nt	nt	i	nt	i	nt
SMILES	Luc counter	Rab9 prom act	SMN2 splice enh	ELG1 genotoxic	FLuc counter	NPC1 prom act
COCC(C)n1c(C)cc(C(=O)COC(=O)c2oc3ccccc3c2C)c1C (stereo not drawn)	i	i	i	i	?	i
Cc1cc(C)c(S(=O)(=O)N2CCOC2CNC(=O)C(=O)NCCCN2CCOCC2)c(C)c1 (stereo not drawn)	nt	1.41µM	nt	?	8.49µM	2.51µM
O=C(O)c1cc(NC(=O)C2CCCO2)cc(C(=O)O)c1 (stereo not drawn)	nt	i	nt	i	i	i
COc1ccc(-c2nn(-c3ccccc3)cc2C(=O)NCCCn2ccnc2)cc1	i	i	i	i	i	i
Cc1c(C(=O)NCC2CCCO2)oc2ccc3c(c12)C(=O)CC(C)(C)O3 (stereo not drawn)	i	2.51µM	nt	?	2.69µM	?
C=C(C)Cn1c(CN(C)Cc2ccccc2)nc2c1c(=O)n(C)c(=O)n2C	nt	i	nt	i	i	i
CC(C)c1ccc(NC(=O)C2CCCN(S(=O)(=O)c3ccc4[nH]c(=O)oc4c3)C2)cc1 (stereo not drawn)	nt	nt	nt	nt	i	nt
